# Data from PubChem BioAssay AID631 (The Scripps Research Institute Molecular Screening Center, 2007).
# About 810 (0.41%) of roughly 200,000 compounds were called active. Shown is part of a subset that was picked to be rich in actives. Unmarked numbers belong to inactive results. No stated cut-off is given here; in the data, active means activation above about 19%; inactive means the rest.
# Target: Peroxisome proliferator-activated receptor gamma (Homo sapiens) (UniProt P37231)
# Experiment: PPARgamma agonists recruiting SRC-1 coactivator, primary screen, biochemical (AID 631);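 further: 0% = DMSO and 100% = reference agonist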
# Conditions: PPARgamma-SRC-1 coactivator recruitment biochemical assay; at 8 µM; hits give high values
# Sequence of Peroxisome proliferator-activated receptor gamma (Homo sapiens) (P37231 whole entry, looked up): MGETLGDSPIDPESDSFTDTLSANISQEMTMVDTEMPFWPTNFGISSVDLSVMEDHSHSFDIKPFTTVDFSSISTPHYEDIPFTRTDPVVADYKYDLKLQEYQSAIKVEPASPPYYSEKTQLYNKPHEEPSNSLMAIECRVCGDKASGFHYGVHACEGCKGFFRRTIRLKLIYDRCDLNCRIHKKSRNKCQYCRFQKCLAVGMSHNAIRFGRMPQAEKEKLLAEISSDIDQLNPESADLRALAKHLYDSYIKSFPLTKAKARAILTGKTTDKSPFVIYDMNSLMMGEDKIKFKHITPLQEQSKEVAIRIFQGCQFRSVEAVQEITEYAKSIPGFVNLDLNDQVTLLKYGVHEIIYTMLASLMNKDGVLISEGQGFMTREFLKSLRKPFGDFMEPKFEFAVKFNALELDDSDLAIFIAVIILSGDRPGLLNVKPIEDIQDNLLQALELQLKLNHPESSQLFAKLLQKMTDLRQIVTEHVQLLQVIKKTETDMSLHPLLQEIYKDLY
row,Structure (SMILES),activation
1,CC(=O)NC(=O)NC(C)Cc1ccccc1 (stereo not given),6.2%
2,OCC#CC[N+]1(CC#Cc2ccccc2)CCCC1,4.2%
3,CSC1=NP(=S)(SC)N(C)c2nc3n(c21)CCC3 (stereo not given),65.3% (active)
4,Cc1ccc2c(c1)C1CN(C)CCC1N2C(=O)Cn1nnc(-c2ccccc2F)n1 (stereo not given),3.5%
5,COc1cccc(-c2nc3ccc(N4CCN(C)CC4)cc3[nH]2)c1,3.8%
